# Bioassay records as filed in PubChem BioAssay.
# KCNQ2 enhance = potentiators of rat KCNQ2 potassium channel; O88943; CHO-K1 KCNQ2, FluxOR thallium flux fluorescence; stronger effect = higher value; B-score at 10 µM; 0.54% of 310,000 active;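 active means fluorescence ratio B-score at least 3 SD of library B-scores, with initial fluorescence B-score within 3 of them, cut at about 5.3 in these data; same plate scores as AID 2156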;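 further: B-score of peak minus minimum over baseline fluorescence ratio after K+ and Tl+ stimulus; positive B-score means potentiation of KCNQ2 with more thallium influx and brighter signal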
# Target sequence (O88943 whole entry, looked up): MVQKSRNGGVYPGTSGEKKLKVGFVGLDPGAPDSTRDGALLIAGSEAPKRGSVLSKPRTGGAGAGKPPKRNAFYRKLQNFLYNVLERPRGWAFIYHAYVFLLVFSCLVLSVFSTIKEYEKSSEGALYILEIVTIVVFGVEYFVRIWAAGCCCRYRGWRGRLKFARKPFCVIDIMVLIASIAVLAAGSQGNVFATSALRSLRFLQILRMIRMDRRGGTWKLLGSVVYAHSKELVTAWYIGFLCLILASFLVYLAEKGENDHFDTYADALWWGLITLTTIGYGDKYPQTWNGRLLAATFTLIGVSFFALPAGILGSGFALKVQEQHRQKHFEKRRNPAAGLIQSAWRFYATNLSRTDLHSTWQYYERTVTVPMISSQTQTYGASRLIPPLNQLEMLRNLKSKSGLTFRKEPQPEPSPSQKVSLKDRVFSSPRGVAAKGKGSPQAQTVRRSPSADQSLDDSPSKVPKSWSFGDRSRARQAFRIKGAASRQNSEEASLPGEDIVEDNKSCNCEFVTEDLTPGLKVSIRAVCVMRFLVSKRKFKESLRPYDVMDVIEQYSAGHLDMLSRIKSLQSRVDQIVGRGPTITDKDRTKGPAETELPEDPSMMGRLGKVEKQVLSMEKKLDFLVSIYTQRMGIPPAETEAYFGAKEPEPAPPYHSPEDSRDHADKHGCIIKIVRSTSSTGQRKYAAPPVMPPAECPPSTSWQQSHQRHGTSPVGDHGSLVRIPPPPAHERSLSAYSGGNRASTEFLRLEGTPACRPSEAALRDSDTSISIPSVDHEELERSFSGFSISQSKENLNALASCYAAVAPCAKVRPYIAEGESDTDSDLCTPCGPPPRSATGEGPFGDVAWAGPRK
# KCNQ2 inh = blocks the rat KCNQ2 potassium channel. B-score at 10 µM. CHO-K1 KCNQ2, FluxOR thallium flux, 20 min; stronger effect = lower value. 1.1% of 310,000 active. O88943;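 active means fluorescence ratio B-score at most minus 3 library SDs, with starting brightness B-score within 2 library SDs, cut at about -5.5 in these data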
# Hits are given with their value; . = inactive; / = no result shown. Shown are actives, neighbours in structure and some others; about 1.6% of the full set was active somewhere.
SMILES,KCNQ2 enhance,KCNQ2 inh
CCC1=Nc2cc(C(=O)N3CCC4(CC3)OCCO4)ccc2Sc2ccc(C)cc21,/,.
COc1ccc(Cc2c(O)[nH]c(=S)[nH]c2=O)cc1,.,.
CC(ON1CC1(C(F)(F)F)C(F)(F)F)(C(N)=O)C(N)=O (configuration not stated),.,.
COC(=O)C1=C(c2cccc(OC)c2OC)C[C@@H]2CC[C@H]1N2C(=O)NCc1cccc2ccccc12,.,-6.8
O=C(O)c1sc2cc(Cl)ccc2c1Cl,.,.
COC(=O)[C@@H](N)CCCN=C(N)N[N+](=O)[O-],.,-6.4
CCC(C)N1CCN(C(=O)COc2ccc3ccccc3c2)CC1 (configuration not stated),.,.
O=C(COc1ccc(Br)cc1)N1CCN(Cc2c[nH]c3ccccc23)CC1,.,-5.8
COc1cccc2cc(-c3cc(=O)oc4ccc(OC(=O)N(C)C)cc34)oc12,/,.
COc1ccc(OC)c(NP(=O)(Oc2ccc(Cl)cc2)Oc2ccc(Cl)cc2)c1,.,-6.1
CCOC(=O)C1(c2ccccc2)CCN(CC(=O)Nc2ccc(C)cc2)CC1,/,.
CCCC(=O)c1ccc(CP(=O)(OCC)OCC)o1,.,.
CC(=O)c1ccc(NC(=O)N2C[C@H]3C[C@@H](C2)c2cccc(=O)n2C3)cc1,.,.
COc1ccc(NC(=O)c2cn(CCC#N)nc2-c2cccc(Br)c2)cc1,.,.
Clc1ccc(CO/N=C(\Cn2ccnc2)c2ccc(Cl)cc2Cl)c(Cl)c1,.,-6
COCCCn1c(N)c(C(=O)OCCOC)c2nc3ccccc3nc21,.,.
N=c1sccn1Cc1ccc(Cl)cc1Cl,.,.
O=[N+]([O-])[N-][n+]1cnn(Cc2ccc(Cl)cc2)c1,.,.
O=C(CN1CCCC1)Nc1ccc(Cl)cc1C(=O)c1ccccc1,.,.
Cc1cc(OCC(=O)N2C[C@H]3C[C@@H](C2)c2cccc(=O)n2C3)c2c(C)cc(=O)oc2c1,/,.
O=P(NC(c1ccccc1)c1ccccc1)(Oc1ccccc1)Oc1ccccc1,.,-5.9
O=C(Nc1cccnc1)c1c(O)c2c(n(Cc3ccccc3)c1=O)CCCC2,.,-5.8
CC1CCN(C(=O)CCl)CC1,/,.
COc1cccc(OP(=O)(Nc2ccccc2)Oc2cccc(OC)c2)c1,.,-7.1
Cc1cc(O)c2c(c1)OC(C)(C)C1=C2CC(C)CC1 (configuration not stated),.,-7.3
SMILES,KCNQ2 enhance,KCNQ2 inh
CCc1c(C)nc(N)nc1N1N=C1SCC#N,.,.
O=C(O)c1ccc(-[n+]2c(-c3ccccc3)cc(-c3ccccc3)cc2-c2ccccc2)cc1,.,.
Cc1c2cnn(CC(=O)N3CCC4(CC3)OCCO4)c(=O)c2c(C)n1Cc1ccccc1,/,.
Cc1nc2ccccc2c(=O)n1-c1ccccc1[N+](=O)[O-],.,.
Cc1nc2ccccc2c(=O)n1-c1ccc(Br)cc1[N+](=O)[O-],7.4,.
CN1C(=O)C(=Cc2coc3ccccc3c2=O)C(=O)N(C)C1=O,/,.
O=C(COc1ccc(Br)cc1)N1CCN(C2CCCC2)CC1,/,.
CC(=O)Nc1ccccc1C(=O)OCc1ccc(C(=O)c2ccccc2)cc1,.,-6.5
c1ccc2c(CN3CCCCC3)c[nH]c2c1,/,.
CCc1c(C)nc(N)nc1N1N=C1SCC(=O)OC,9.6,.
O=C(Nc1ccc(F)cc1)c1c(O)c2c(n(Cc3ccccc3)c1=O)CCCC2,/,.
Cc1cccc(C(=O)NC(Oc2ccccc2)C(Cl)(Cl)Cl)c1 (configuration not stated),.,-5.7
CCCCNC(=O)c1c(N)n(CCCOC)c2nc3ccccc3nc12,.,-8.5
CCOC(=O)c1ccc(NC(=O)N2C[C@@H]3C[C@@H](C2)c2cccc(=O)n2C3)cc1,.,.
CSc1ccc(CN2CCN(C(=O)Cc3ccccc3)CC2)cc1,.,.
Clc1ccc(CSC(Cn2ccnc2)c2ccc(Cl)cc2Cl)cc1 (configuration not stated),/,.
O=C1NC(=O)C(=Cc2coc3ccc(O)cc3c2=O)C(=O)N1,.,-5.8
COC(=O)C1=C(c2cccc(OC)c2OC)C[C@@H]2CC[C@H]1N2C(=O)NCc1ccccc1,/,.
Cc1ccccc1CCNCc1cc2cccc(C)c2[nH]c1=O,.,.
Clc1ccc(COC(Cn2ccnc2)c2ccc(Cl)cc2Cl)cc1 (configuration not stated),.,-8.3
Cc1cc(O)c2c3c(c(=O)oc2c1)CCC(C)C3 (configuration not stated),/,.
COc1cc2c(cc1O)CC1c3c(cc(O)c(OC)c3-2)CCN1C (configuration not stated),/,.
O=P(Nc1ccccc1)(Oc1ccccc1)Oc1ccccc1,.,.
CCCN1CCc2cccc3c2[C@H]1Cc1ccc(O)c(O)c1-3,.,-6
O=C(Cn1ncc2c3ccccc3n(Cc3ccc(F)cc3)c2c1=O)N1CCC2(CC1)OCCO2,19,.
SMILES,KCNQ2 enhance,KCNQ2 inh
CCOC(=O)C1(c2ccccc2)CCN(CCC(C#N)(c2ccccc2)c2ccccc2)CC1,.,-6.8
CNC(=O)NC(O)C(Cl)(Cl)Cl (configuration not stated),.,.
CC12CN3CCN(C1)CC(C)(C3)C2=NN,/,.
Cc1cc(Oc2cc(NN3CCCCC3)c([N+](=O)[O-])cc2[N+](=O)[O-])ccc1[N+](=O)[O-],/,.
OCc1cnc[nH]1,.,.
O=C(CCN1CCCCC1)Nc1ccc(Cl)cc1C(=O)c1ccccc1,.,-5.6
O=c1c2ccccc2nc(-c2ccccc2)n1-c1cccc(O)c1,/,.
CCOC(=O)C(C)(CC)NC(=O)CSP(=S)(OCC)OCC (configuration not stated),/,.
COc1ccc(NC(=O)N2C[C@@H]3C[C@@H](C2)c2cccc(=O)n2C3)cc1,.,.
CC(=O)Nc1ccccc1C(=O)OCc1cccc(F)c1,/,.
CSc1ccc(CN2CCN(Cc3ccccc3Cl)CC2)cc1,.,-6.6
O=C(Nc1ccc(F)c([N+](=O)[O-])c1)N1C[C@H]2C[C@@H](C1)c1cccc(=O)n1C2,.,.
N#Cc1ccccc1Cn1cc(C(=O)c2cccs2)c2ccccc21,/,.
Cc1ccc(S(=O)(=O)N(C)C/N=C(\N)N[N+](=O)[O-])cc1,.,.
CCOP(=O)(OCC)C(NC(=O)c1cccc(C)c1)C(Cl)(Cl)Cl (configuration not stated),.,.
Cc1ccc(OCC(=O)N2CCN(C3CCC(c4ccccc4)CC3)CC2)cc1 (configuration not stated),.,-6.2
O=C1NC(=S)NC(=O)C1=Cc1ccc(OCC(=O)N2CCCC2)cc1,/,.
COc1ccccc1N1CCN(Cc2ccc(Br)s2)CC1,/,.
CCCCCCn1c(O)c(C=NCCN2CCOCC2)c(=O)[nH]c1=O,/,.
COc1cc2c(cc1/C=C/[N+](=O)[O-])OCO2,.,-7.8
Nc1ccccc1-[n+]1c(-c2ccccc2)cc(-c2ccccc2)cc1-c1ccccc1,.,-6.5
O=P(O)(Oc1ccccc1)OC(c1ccccc1)C(F)(F)F (configuration not stated),.,.
COc1cc(/C=C/[N+](=O)[O-])ccc1OC(=O)c1cccnc1,/,.
COc1ccc(OC)c(NP(=O)(Oc2ccccc2)Oc2ccccc2)c1,.,.
O=C(c1cccs1)c1cn(Cc2ccccc2Cl)c2ccccc12,.,-7.3
